This passage reports Potency and outcome results from PubChem BioAssay (Tox21).

Values joined by “and” are separate entries in the source; they are usually repeats but may differ in a detail not shown here. Equal values may be shown once. Records with an inconclusive call do not appear. The source holds several records for some structures; these can differ, active in one and inactive in another. Active and inactive are the calls of the source. Unless noted, the call rests on the fitted dose curve; in most records, active means well fitted curve in the direction sought with a large enough effect in the repeat runs; inconclusive means weak or mixed curves; inactive means no such curve, though single readings can be large; an effect the other way counts as inactive or inconclusive.

In experiment [1] the target is Aryl hydrocarbon receptor (Homo sapiens) (UniProt P35869). As to the kind of experiment: qHTS assay to identify small molecule that activate the aryl hydrocarbon receptor (AhR) signaling pathway (AID 743085). Further: nearly all actives have a fitted effect of over 15% in size. Further: potency means the concentration at half of the fitted maximal effect.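 On activation: HG2L7.5c1 human HepG2 liver cells with stably integrated DRE-driven firefly reporter; series mostly up to about 70 µM.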 The method, boiled down: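 Stably transfected human liver carcinoma cells (HG2L7.5c1; 20 DRE-firefly luciferase) were incubated 5 h, dosed, and kept 24 h at 37C. Agonism was scored from increased luciferase luminescence.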
Chain of Aryl hydrocarbon receptor (Homo sapiens) (P35869 whole entry, looked up): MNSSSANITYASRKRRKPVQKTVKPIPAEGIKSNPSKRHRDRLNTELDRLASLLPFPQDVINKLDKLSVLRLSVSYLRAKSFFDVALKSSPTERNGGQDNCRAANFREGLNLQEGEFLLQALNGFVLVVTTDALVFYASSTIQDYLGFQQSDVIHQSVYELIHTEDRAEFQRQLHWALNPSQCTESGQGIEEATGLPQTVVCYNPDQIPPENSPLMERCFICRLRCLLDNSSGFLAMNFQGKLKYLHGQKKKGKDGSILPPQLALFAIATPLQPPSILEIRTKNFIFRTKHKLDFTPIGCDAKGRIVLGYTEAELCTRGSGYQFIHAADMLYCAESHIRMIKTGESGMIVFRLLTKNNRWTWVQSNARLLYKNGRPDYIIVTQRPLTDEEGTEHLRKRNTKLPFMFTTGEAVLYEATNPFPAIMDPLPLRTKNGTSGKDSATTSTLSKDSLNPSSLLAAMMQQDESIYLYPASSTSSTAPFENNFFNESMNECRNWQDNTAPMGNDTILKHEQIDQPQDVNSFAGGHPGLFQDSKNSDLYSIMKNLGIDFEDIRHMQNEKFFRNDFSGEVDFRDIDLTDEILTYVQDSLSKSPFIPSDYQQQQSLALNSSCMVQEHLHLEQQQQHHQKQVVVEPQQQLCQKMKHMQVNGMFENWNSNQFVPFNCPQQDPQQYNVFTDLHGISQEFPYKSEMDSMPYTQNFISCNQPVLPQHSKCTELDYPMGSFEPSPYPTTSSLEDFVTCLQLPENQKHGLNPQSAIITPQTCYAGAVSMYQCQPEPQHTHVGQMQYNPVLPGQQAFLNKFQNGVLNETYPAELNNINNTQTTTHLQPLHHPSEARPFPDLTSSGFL
In general terms: Quantitative high-throughput screening tests each substance at several concentrations.

Experiment [2] in a line: qHTS assay to identify small molecule that activate the aryl hydrocarbon receptor (AhR) signaling pathway - cell viability counter screen (AID 743086).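 Further: HepG2 liver cells carrying the AhR DRE luciferase reporter; series mostly up to about 70 µM; nearly all actives have a fitted effect of over 45% in size.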 In outline: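 HepG2-AhR-luc (HG2L7.5c1) cells, 4000/well, were preincubated 5 h at 37C, exposed to compound in qHTS format for 24 hr at 37C, then given CellTiter-Fluor for 30 min; viability was read as fluorescence in the reporter wells.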

Experiment [3] concerns the target Peroxisome proliferator-activated receptor gamma (Homo sapiens) (UniProt P37231). As to the kind of experiment: qHTS assay to identify small molecule agonists of the peroxisome proliferator-activated receptor gamma (PPARg) signaling pathway (AID 743094; active means well fitted activation curve with a large enough effect in the signal ratio in the repeat runs, not every such curve was filed as active; the % refers to the signal ratio). In outline: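 GeneBLAzer PPARg UAS-bla HEK293H cells carrying a stably integrated beta-lactamase reporter were pre-incubated 5 h at 37C, then exposed to compounds in DMSO for 17 h at 37C; LiveBLAzer B/G FRET substrate was added for 1 h at room temperature and fluorescence read.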

Experiment [4] shares this target. As to the kind of experiment: qHTS assay to identify small molecule antagonists of the peroxisome proliferator-activated receptor gamma (PPARg) signaling pathway (AID 743191; calls by dose curve; further: series mostly up to about 63 µM; nearly all actives have a fitted effect of over 30% in size). The method, boiled down: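 GeneBLAzer PPARg UAS-bla HEK293H cells carrying a UAS-driven beta-lactamase reporter were plated at 3000 cells/well, preincubated 5 h at 37C, then given compound for 17 h at 37C; LiveBLAzer B/G FRET substrate was read after 1 h at room temperature.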

Experiment [5] in a line: qHTS assay for small molecule agonists of the antioxidant response element (ARE) signaling pathway (AID 743202; active means well fitted activation curve with a large enough effect in the signal ratio in the repeat runs, not every such curve was filed as active; the % refers to the signal ratio; further: potency means the concentration at half of the fitted maximal effect). The method, boiled down:
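Compounds delivered in DMSO to ARE-bla HepG2 cells (2,000 cells/well, pre-incubated 5 h) and left 16 h at 37 C. LiveBLAzer B/G FRET substrate then added for 2 h at RT before fluorescence reading.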

The nature of experiment [6]: qHTS assay for small molecule agonists of the antioxidant response element (ARE) signaling pathway - cell viability counter screen (AID 743203; calls by dose curve; further: nearly all actives have a fitted effect of over 55% in size). In outline:
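CellSensor ARE-bla HepG2 cells, 2,000 per well, rested 5 hrs at 37C/5% CO2, then exposed to compound in DMSO for 16 hrs; viability read as CellTiter-Glo luminescence after 30 min at room temperature, in the reporter wells.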

A short description of experiment [7]: qHTS assay for small molecule activators of the heat shock response signaling pathway - cell viability counter screen (AID 743209). Further: nearly all actives have a fitted effect of over 50% in size. In outline:
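CellSensor HSE-bla HeLa cells, plated overnight at 37 C/5% CO2, were exposed to compounds in DMSO for 5 h at 37 C. Viability was then read in the same wells by CellTiter-Glo luminescence after 30 min at room temperature.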

The nature of experiment [8]: qHTS assay for small molecule activators of the heat shock response signaling pathway (AID 743210; active means well fitted activation curve with a large enough effect in the signal ratio in the repeat runs, with a control signal flat, not every such curve was filed as active; the % refers to the signal ratio;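 further: HeLa cells with beta-lactamase reporter driven by heat shock elements; series mostly up to about 63 µM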). The method, boiled down:
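Reporter gene assay: HeLa cells stably bearing an HSE-bla construct, compound treatment 5 h at 37 C, LiveBLAzer substrate 2.5 h at RT, fluorescence intensity.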

Experiment [9] addresses Peroxisome proliferator-activated receptor delta (Homo sapiens) (UniProt Q03181). As to the kind of experiment: qHTS assay to identify small molecule agonists of the peroxisome proliferator-activated receptor delta (PPARd) signaling pathway (AID 743212; calls by dose curve). In outline:
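A PPARd-bla HEK293H line with beta-lactamase under an Upstream Activator Sequence is treated with compounds at 37 C. Substrate loading for 2 h at room temperature precedes the fluorescence measurement.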

The nature of experiment [10]: qHTS assay to identify small molecule antagonists of the peroxisome proliferator-activated receptor delta (PPARd) signaling pathway - cell viability counter screen (AID 743213). Further: nearly all actives have a fitted effect of over 50% in size. The method, boiled down:
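Same-well viability: cells pre-incubated 5 h, dosed with compound plus 300 nM L165041, kept 17 h at 37 C, FRET substrate 2 h RT, then CellTiter-Glo 30 min RT and luminescence.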

For experiment [11], the target named is Peroxisome proliferator-activated receptor delta (Homo sapiens) (UniProt Q03181). Put plainly: qHTS assay to identify small molecule antagonists of the peroxisome proliferator-activated receptor delta (PPARd) signaling pathway (AID 743215; active means well fitted inhibition curve with a large enough effect in the signal ratio in the repeat runs, not every such curve was filed as active; the % refers to the signal ratio;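 further: cells stimulated with agonist L165041 at 300 nM final during compound exposure; series mostly up to about 62 µM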). In outline:
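PPARd UAS-bla HEK293H cells were pre-incubated 5 h at 37 C, then given test compounds in DMSO plus agonist L165041 (300 nM final). After 17 h at 37 C, beta-lactamase FRET substrate was added; fluorescence read after 2 h at room temperature.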

Experiment [12] has as its target Bile acid receptor (Homo sapiens) (UniProt Q96RI1). As to the kind of experiment: qHTS assay to identify small molecule antagonists of the farnesoid-X-receptor (FXR) signaling pathway (AID 743217; active means well fitted inhibition curve with a large enough effect in the signal ratio in the repeat runs, not every such curve was filed as active; the % refers to the signal ratio). In outline:
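FXR-UAS-bla HEK 293T cells pre-incubated 5 h at 37 °C, then exposed to compounds with chenodeoxycholic acid (50 uM final) for 16 h at 37 °C. Beta-lactamase reporter read by LiveBLAzer B/G FRET substrate fluorescence after 2 h at room temperature.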

For experiment [13] the target is unchanged. Put plainly: qHTS assay to identify small molecule agonists of the farnesoid-X-receptor (FXR) signaling pathway (AID 743220; active means well fitted activation curve with a large enough effect in the signal ratio in the repeat runs, not every such curve was filed as active; the % refers to the signal ratio). The method, boiled down: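 Beta-lactamase reporter under UAS control in GeneBLAzer FXR HEK 293T cells (5000/well) measured with LiveBLAzer FRET substrate after 2 h at room temperature. Compound exposure lasted 16 h at 37C.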
Experiment [14] in a line: qHTS assay to identify small molecule antagonists of the farnesoid-X-receptor (FXR) signaling pathway - cell viability counter screen (AID 743221; active means well fitted cell-killing curve with a large enough effect in the repeat runs, not every such curve was filed as active; further: nearly all actives have a fitted effect of over 50% in size). The method, boiled down: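 Here viability was scored by luminescence after CellTiter-Glo addition to wells already read for beta-lactamase. Prior treatment: compound plus CDCA (50 uM final), 16 h, 37 C, HEK 293T FXR-bla cells.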

The nature of experiment [15]: qHTS assay to identify small molecule agonists of the vitamin D receptor (VDR) signaling pathway - cell viability counter screen (AID 743224). Further: series mostly up to about 63 µM; nearly all actives have a fitted effect of over 50% in size. The method, boiled down: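 VDR-bla cells were preincubated 4 h at 37C/5% CO2, then exposed to compounds for 16 h. After the 2 h room-temperature bla FRET read, CellTiter-Glo was added to the same wells and luminescence read after 30 min.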

Experiment [16] is described as follows: qHTS assay to identify small molecule antagonists of the peroxisome proliferator-activated receptor gamma (PPARg) signaling pathway - cell viability counter screen (AID 743194). Further: nearly all actives have a fitted effect of over 55% in size. The note with it: Potency: co-treated with 50 nM rosiglitazone. In outline: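 PPARg-UAS-bla HEK293H cells were plated, rested 5 h at 37 C, then treated with compounds plus rosiglitazone (50 nM final) for 17 h at 37 C; viability was then read by CellTiter-Glo luminescence after 30 min at room temperature.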

The nature of experiment [17]: qHTS assay to identify small molecule agonists of the peroxisome proliferator-activated receptor delta (PPARd) signaling pathway - cell viability counter screen (AID 743211). Further: nearly all actives have a fitted effect of over 55% in size. In outline:
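In the same wells used for beta-lactamase reporter measurement, cytotoxicity is scored by CellTiter-Glo. HEK293H PPARd-bla cells receive compound for 17 h at 37C following a 5 h settling period.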

Experiment [18] is described as follows: qHTS assay to identify small molecule agonists of the farnesoid-X-receptor (FXR) signaling pathway - cell viability counter screen (AID 743218). Further: nearly all actives have a fitted effect of over 45% in size. The method, boiled down:
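FXR-UAS-bla HEK 293T cells, plated 5 h at 37 C, were exposed to compounds for 16 h at 37 C. CellTiter-Glo was then added to the same wells as the bla readout; luminescence read after 30 min at room temperature.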

Experiment [19] concerns the target Vitamin D3 receptor (Homo sapiens) (UniProt P11473). Put plainly: qHTS assay to identify small molecule agonists of the vitamin D receptor (VDR) signaling pathway (AID 743222; calls by dose curve). In outline: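 VDR-bla cells were plated 4 h at 37C/5% CO2, then exposed to compounds in DMSO for 16 h. After LiveBLAzer B/G FRET substrate addition and 2 h at room temperature, beta-lactamase reporter fluorescence was read.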

Experiment [20] shares this target. Put plainly: qHTS assay to identify small molecule antagonists of the vitamin D receptor (VDR) signaling pathway (AID 743223; active means well fitted inhibition curve with a large enough effect in the signal ratio in the repeat runs, not every such curve was filed as active; the % refers to the signal ratio). The method, boiled down:
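Inhibition of agonist-driven VDR signalling is scored in VDR-bla cells: 3 nM final 1alpha,25-dihydroxyvitamin D3 plus compound, 16 h at 37C, then beta-lactamase detection by FRET substrate fluorescence after 2 h.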

Chain of Bile acid receptor (Homo sapiens) (Q96RI1 whole entry, looked up): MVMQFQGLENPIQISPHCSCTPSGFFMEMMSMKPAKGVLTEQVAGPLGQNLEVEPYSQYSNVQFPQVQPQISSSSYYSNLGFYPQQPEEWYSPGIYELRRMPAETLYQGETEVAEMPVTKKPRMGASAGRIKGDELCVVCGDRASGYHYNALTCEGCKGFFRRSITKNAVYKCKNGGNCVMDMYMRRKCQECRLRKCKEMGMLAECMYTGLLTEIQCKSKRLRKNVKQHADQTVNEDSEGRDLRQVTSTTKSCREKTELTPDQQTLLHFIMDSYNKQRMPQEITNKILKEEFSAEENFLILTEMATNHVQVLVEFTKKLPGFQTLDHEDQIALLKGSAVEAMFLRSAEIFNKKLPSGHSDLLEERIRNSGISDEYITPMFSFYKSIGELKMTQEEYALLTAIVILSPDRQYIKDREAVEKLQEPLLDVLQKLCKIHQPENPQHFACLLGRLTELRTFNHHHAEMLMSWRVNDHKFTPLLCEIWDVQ
Chain of Peroxisome proliferator-activated receptor delta (Homo sapiens) (Q03181 whole entry, looked up): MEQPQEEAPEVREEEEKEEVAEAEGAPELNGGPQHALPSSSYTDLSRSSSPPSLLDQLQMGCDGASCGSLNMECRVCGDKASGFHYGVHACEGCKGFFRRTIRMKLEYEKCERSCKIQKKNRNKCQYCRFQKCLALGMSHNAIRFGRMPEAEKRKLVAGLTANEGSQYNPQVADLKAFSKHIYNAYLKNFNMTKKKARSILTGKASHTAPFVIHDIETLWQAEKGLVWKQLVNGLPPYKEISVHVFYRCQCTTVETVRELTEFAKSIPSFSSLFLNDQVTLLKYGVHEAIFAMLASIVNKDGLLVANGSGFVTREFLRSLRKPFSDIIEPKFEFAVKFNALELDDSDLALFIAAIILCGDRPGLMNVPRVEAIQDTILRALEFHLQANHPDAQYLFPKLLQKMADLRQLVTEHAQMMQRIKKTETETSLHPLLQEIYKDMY
Chain of Vitamin D3 receptor (Homo sapiens) (P11473 whole entry, looked up): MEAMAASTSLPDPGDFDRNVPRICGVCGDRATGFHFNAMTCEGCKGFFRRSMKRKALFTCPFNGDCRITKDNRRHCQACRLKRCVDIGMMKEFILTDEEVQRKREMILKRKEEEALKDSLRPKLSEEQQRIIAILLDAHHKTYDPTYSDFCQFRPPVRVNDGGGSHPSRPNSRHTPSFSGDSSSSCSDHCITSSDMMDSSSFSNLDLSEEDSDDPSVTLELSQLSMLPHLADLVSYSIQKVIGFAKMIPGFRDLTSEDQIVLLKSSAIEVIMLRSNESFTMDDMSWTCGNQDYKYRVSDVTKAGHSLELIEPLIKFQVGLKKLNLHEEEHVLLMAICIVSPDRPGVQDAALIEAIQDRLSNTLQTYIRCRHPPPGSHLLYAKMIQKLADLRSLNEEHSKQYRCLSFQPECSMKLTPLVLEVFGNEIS
Chain of Peroxisome proliferator-activated receptor gamma (Homo sapiens) (P37231 whole entry, looked up): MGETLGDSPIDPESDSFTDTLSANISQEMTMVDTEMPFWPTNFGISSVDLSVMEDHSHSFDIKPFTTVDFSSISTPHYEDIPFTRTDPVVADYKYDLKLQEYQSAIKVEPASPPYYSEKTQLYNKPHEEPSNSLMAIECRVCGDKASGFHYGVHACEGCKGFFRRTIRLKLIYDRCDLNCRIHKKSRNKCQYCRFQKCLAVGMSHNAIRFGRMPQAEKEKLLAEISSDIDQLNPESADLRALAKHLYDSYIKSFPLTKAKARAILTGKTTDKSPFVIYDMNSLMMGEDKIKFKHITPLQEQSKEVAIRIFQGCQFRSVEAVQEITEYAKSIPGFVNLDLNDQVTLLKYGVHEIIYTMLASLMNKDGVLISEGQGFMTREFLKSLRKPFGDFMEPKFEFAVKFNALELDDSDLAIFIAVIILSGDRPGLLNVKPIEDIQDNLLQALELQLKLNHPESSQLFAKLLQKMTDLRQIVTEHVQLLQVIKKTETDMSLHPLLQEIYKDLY

As for `COc1ccc2c(C(=O)c3ccc(Cl)cc3)c(C)n(CC(=O)O)c2c1`, the Potency in experiment [1] is 33.5 µM (active). The Potency result in experiment [2], in [4], in [5], in experiment [6], in experiment [7] and in experiment [8] was “inactive” in each case. Moreover, the Potency result in [10], in [11], in experiment [14] and in experiment [15] was “inactive” in each case. The compound was called inactive in experiment [3], in experiment [9], in [12] and in experiment [13].

With `CCC1(c2ccccc2)C(=O)N(COC)C(=O)N(COC)C1=O`, the Potency entry in experiment [1], in experiment [2], in experiment [4], in experiment [16], in experiment [5] and in experiment [8] was “inactive” in each case. Further, the Potency entry in experiment [17], in [10], in experiment [11], in experiment [18], in experiment [14] and in [15] was “inactive” throughout. Also, the result in experiment [3], in experiment [9], in experiment [19] and in experiment [20] was inactive.

For the compound `C(COCC1CO1)OCC1CO1` (stereo unspecified), the Potency result in experiment [1], in experiment [2], in experiment [4], in experiment [16], in [6] and in [7] was “inactive” throughout. For the same compound, the Potency result in experiment [17], in experiment [10], in experiment [11], in [18] and in [14] was “inactive” each time. Also, the result in experiment [3], in experiment [9], in experiment [12] and in [13] was inactive.

In the case of `CN=CNc1ccc(C)cc1C`, the Potency entry in experiment [1], in experiment [2], in experiment [4], in experiment [16], in experiment [7] and in experiment [8] was “inactive” in each case. Moreover, the Potency result in experiment [17], in experiment [10], in experiment [18], in experiment [14] and in experiment [15] was “inactive” each time. Moreover, the call in experiment [3], in experiment [9], in experiment [19] and in experiment [20] was inactive.

For `c1cncc([C@@H]2CCCCN2)c1`, the Potency entry in [1], in [2], in [4], in [5], in experiment [6] and in [7] was “inactive” each time. For the same compound, the Potency entry in experiment [8], in experiment [17], in experiment [10], in experiment [11], in [18] and in experiment [14] was “inactive” each time. Besides, in experiment [15], the Potency entry is “inactive”. Also, the call in experiment [3], in experiment [9], in experiment [19] and in experiment [20] was inactive.

Consider `CC1NCCOC1c1ccccc1` (stereo unspecified), for which the Potency entry in [1], in experiment [2], in [4], in experiment [16], in experiment [5] and in [7] was “inactive” in each case. In addition, the Potency entry in [8], in [17], in experiment [10], in [11], in experiment [18] and in [14] was “inactive” throughout. In [15], the Potency result was “inactive”. Also, the call in experiment [3], in [9], in experiment [19] and in experiment [20] was inactive.

On to `O=P(O)(O)CN(CP(=O)(O)O)CP(=O)(O)O`, for which the Potency entry in experiment [1], in experiment [2], in [16], in experiment [5], in experiment [6] and in experiment [7] was “inactive” throughout. Moreover, the Potency entry in experiment [8], in [17], in experiment [10], in experiment [11], in experiment [18] and in experiment [14] was “inactive” in each case. Further, the Potency entry in experiment [15] is “inactive”. Moreover, the call in [3], in experiment [9], in experiment [19] and in experiment [20] was inactive.

Take `CCOC(=O)CC(SP(=S)(OC)OC)C(=O)OCC` (stereo unspecified): the Potency result in experiment [1] was “inactive and 33.1 µM (active)”; in experiment [5], 6.86 µM (active). Besides, the Potency result in experiment [2], in experiment [4], in experiment [16], in experiment [7], in experiment [10] and in experiment [11] was “inactive” each time. For the same compound, the Potency result in experiment [18] and in [14] was “inactive” throughout. Also, the compound was classed as inactive in experiment [3], in [9], in experiment [19] and in [20].

Take `C[N+]1(C)CCCCC1`: the Potency entry in experiment [1], in [2], in experiment [4], in [5], in experiment [6] and in [7] was “inactive” in each case. Besides, the Potency entry in experiment [8], in experiment [10], in experiment [18], in experiment [14] and in experiment [15] was “inactive” throughout. In addition, the result in experiment [3], in experiment [9], in experiment [19] and in experiment [20] was inactive.
